These results are taken from ChEMBL document CHEMBL1961873, “Compounds: GSK PKIS; Assays: Nanosyn kinase panel” (2012).

SMILES strings stand for the structures.

A word on the inhibition: it is the relative decrease from the control value, in per cent. A low value points to little suppression.

In the test the test system is Platelet-derived growth factor receptor alpha (Homo sapiens), P16234 [D842V]. The conditions noted are these: at 0.1 µM.
Chain of Platelet-derived growth factor receptor alpha (Homo sapiens), P16234 [D842V] (P16234 whole entry D842V): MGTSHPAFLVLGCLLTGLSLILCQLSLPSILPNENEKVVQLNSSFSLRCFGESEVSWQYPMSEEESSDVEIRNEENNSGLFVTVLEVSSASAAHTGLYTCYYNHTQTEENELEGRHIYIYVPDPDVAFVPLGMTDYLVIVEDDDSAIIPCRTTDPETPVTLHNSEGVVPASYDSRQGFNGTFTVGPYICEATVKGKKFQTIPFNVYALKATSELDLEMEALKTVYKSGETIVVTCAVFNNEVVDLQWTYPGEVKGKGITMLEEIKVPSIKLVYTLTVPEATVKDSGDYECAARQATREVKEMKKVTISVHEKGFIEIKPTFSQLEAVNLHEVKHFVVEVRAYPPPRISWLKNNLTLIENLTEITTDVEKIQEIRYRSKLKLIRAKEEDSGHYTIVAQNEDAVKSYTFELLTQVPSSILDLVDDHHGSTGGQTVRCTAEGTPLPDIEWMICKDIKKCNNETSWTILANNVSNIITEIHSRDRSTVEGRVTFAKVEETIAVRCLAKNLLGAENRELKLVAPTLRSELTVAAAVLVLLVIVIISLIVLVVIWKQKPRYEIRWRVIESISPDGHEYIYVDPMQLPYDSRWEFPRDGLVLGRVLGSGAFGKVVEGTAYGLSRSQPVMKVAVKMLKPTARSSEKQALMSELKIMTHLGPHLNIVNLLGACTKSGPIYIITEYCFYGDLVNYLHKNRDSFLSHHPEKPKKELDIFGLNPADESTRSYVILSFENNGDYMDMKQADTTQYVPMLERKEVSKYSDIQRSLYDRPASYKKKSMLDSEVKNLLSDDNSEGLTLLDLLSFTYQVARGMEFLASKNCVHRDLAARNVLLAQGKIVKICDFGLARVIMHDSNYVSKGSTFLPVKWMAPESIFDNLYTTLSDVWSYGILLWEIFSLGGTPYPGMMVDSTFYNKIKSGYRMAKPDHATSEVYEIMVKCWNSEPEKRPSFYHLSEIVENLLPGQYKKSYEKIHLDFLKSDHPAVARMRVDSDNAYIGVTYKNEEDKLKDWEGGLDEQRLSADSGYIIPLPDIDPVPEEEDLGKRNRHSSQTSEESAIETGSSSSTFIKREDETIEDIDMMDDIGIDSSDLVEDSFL
`O=C1NC(=O)C(c2cccc(Cl)c2)=C1Nc1ccc(Cl)c(C(=O)O)c1` had an inhibition of 0.72%.
`CCc1cccc(CC)c1/C=C/c1cncc(C(=O)NC)c1` came in with an inhibition of 0.6%.
The molecule `C/C(Nc1ccc(S(N)(=O)=O)cc1)=C1/C(=O)Nc2ccccc21` yielded an inhibition of 4.56%.
`Cc1ccc(C(=O)NC2CCC2)cc1-c1ccc(C(=O)NCC2CC2)cc1` yielded an inhibition of 3.52%.
Turning to `O=C(Nc1n[nH]c2cc(-c3ccccc3)ccc12)C1CC1`, the inhibition was determined as 2.33%.
Turning to `NS(=O)(=O)c1ccc(N/N=C2\C(=O)Nc3ccc(-c4cnco4)cc32)cc1`, the inhibition turned out to be 6.86%.
In the case of `COc1cc(C)c(N(C)C(=O)CN(C)C)cc1Nc1nc(Nc2cccc(F)c2C(N)=O)c2cc[nH]c2n1` it was 0.9%.
`CN1CCN(CCCNc2nc3ccc(Oc4ccc(NC(=O)Nc5cc(C(F)(F)F)ccc5F)cc4)cc3[nH]2)CC1`: the inhibition amounted to 2.11%.
Consider `Fc1ccc(-c2ncn(C3CCNCC3)c2-c2ccnc(Oc3ccc(F)c(F)c3)n2)cc1`, for which the inhibition is 2.91%.
As for `Cc1ccc(C(=O)NC(C)C)cc1-c1ccc(C(=O)NCC2CC2)cc1`, the figure is 2.27%; as for `N#Cc1ccc(Oc2nccc(-c3c(-c4ccc(F)cc4)ncn3C3CCNCC3)n2)cc1`, 3.33%.
For the molecule `NC(=O)Cc1ccccc1Oc1nccc(-c2c(-c3ccc(F)cc3)ncn2C2CCNCC2)n1`, the inhibition came out at 0.37%.
In the case of `c1ccc(Oc2ccc(Nc3ncc(-c4ccccc4)o3)cc2)cc1`, the inhibition was 4.48%.
In the case of `Fc1ccc(-c2ncn(C3CCNCC3)c2-c2ccnc(Oc3ccc4c(c3)OCO4)n2)cc1` it was 2.99%; in that of `COc1ccc(C2=C(N3CCc4ccccc43)C(=O)NC2=O)cc1`, 5.15%; in that of `C#Cc1cccc(Nc2ncnc3ccc(OCCCCNCCS(C)(=O)=O)cc23)c1`, 6.83%.
`c1ccc(-c2n[nH]cc2-c2ccnc(-c3ccc(OCCN4CCOCC4)cc3)c2)nc1` yielded an inhibition of 18.6%.
The molecule `Cc1ccc(NC(=O)c2ccoc2)cc1-c1ccc(C(=O)NCC2CC2)cc1` yielded an inhibition of 0.3%.
As for `CCS(=O)(=O)c1ccc(OC)c(Nc2ncc(-c3cccc(-c4ccccc4F)c3)o2)c1`, the figure is 6.19%.
With `Clc1ccc(CNc2nccc(-c3cnn4ncccc34)n2)cc1`, the inhibition came to 0.87%.
As for `COc1ccc2cc(-c3c(-c4ccncc4)nc(-c4ccc(S(C)(=O)=O)cc4C)n3C)ccc2c1`, the figure is 2.7%.
Regarding `CNC(=O)c1cncc(/C=C/c2c(C)cccc2C)c1`, the inhibition was 0.09%.
In the case of `CS(=O)(=O)CCNCc1cc(-c2cc3c(Nc4ccc(OCc5cccc(F)c5)c(Cl)c4)ncnc3s2)cs1`, the inhibition was 2.14%.
Molecule `CCS(=O)(=O)c1ccc(OC)c(Nc2ncc(-c3ccccc3Cl)o2)c1` displayed an inhibition of 1.1%.
Consider `Fc1ccc(-c2ncn(CCCN3CCOCC3)c2-c2ccncc2)cc1`, for which the inhibition was found to be 2.37%.
As to `COc1cccc(/C=N/Nc2ncnc3c2cnn3-c2cccc(OC)c2)c1`, the inhibition is 2.84%.
For `CN(C)CCOc1ccc(-c2cc(-c3ccc4c(c3)CCC4=NO)c(-c3ccncc3)o2)cc1`, the inhibition is 0.21%.
For the molecule `NS(=O)(=O)c1ccc(Nc2cc(-c3ccc(O)c(F)c3)n[nH]2)cc1`, the inhibition is 4.48%.
As for `NC(=O)c1cc(-c2ccc(F)cc2)cc(-c2ccncc2)c1N`, the figure is 1.68%; as for `COc1cc2ncn(-c3cc(OCCc4ccccc4)c(C(N)=O)s3)c2cc1OC`, 8.08%.
Molecule `O=C(Nc1n[nH]c2cc(-c3cc(F)ccc3F)ccc12)C1CC1` registered an inhibition of 2.07%.
In the case of `COc1ccc2ncn(-c3cc(O[C@H](C)c4ccccc4Cl)c(C(N)=O)s3)c2c1` it was 2.8%; in that of `CN(C)CCCNc1nccc(-c2c(-c3ccc(F)cc3)nn3cc(C(F)(F)F)ccc23)n1`, 3.3%; in that of `O=C(Nc1n[nH]c2nc(-c3ccco3)ccc12)C1CC1`, 3.54%.
